# Hits are enriched below; roughly 21% of the tested compounds scored in any of these assays.
# Gal4-VP16 FLuc – counter-screen for ROR gamma inhibitors: Gal4-VP16 reporter | actives 3.5% (n = 310,000) | Potency, µM (titrated, usually from 53.6 µM), for the others: top-dose activity, negative = inhibition, actives largely listed as inhibitors | Drosophila S2 Gal4-VP16 UAS-luciferase, luminescence, 20 h | AID 2546;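 further: Gal4-VP16 expression switched on by copper sulfate through the metallothionein promoter; potency means the concentration at half of the fitted maximal effect; nearly all actives have a fitted effect of over 50% in size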
# RORgamma inh – inhibitors of mouse ROR gamma transcriptional activity | AID 2551 | Potency, µM (series often up to 53.6 µM), inactives show at the top dose activity change, negative = inhibition, actives largely listed as inhibitors | actives 5.4% (n = 310,000) | Drosophila S2 Gal4-RORgamma UAS-luciferase reporter, 20 h; further: potency means the concentration at half of the fitted maximal effect; nearly all actives have a fitted effect of over 60% in size
# Target sequence (P51450 whole entry, looked up, the tested form may be a part): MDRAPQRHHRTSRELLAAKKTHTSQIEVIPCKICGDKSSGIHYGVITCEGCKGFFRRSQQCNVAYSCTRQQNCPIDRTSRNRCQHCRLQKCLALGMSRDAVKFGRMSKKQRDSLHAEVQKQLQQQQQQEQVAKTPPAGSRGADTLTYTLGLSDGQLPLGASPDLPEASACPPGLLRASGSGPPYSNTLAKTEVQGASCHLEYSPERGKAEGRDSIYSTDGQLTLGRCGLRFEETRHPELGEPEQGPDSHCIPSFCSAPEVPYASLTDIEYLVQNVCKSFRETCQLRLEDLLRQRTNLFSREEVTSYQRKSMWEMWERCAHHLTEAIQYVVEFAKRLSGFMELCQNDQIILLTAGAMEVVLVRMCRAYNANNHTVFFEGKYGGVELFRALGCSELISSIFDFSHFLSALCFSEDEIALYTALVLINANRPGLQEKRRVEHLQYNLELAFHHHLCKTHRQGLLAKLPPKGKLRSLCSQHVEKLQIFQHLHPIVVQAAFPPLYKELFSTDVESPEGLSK
#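 A Gal4/UAS one-hybrid system in insect cells: metallothionein-promoter Gal4–ROR gamma fusion plus Photinus luciferase reporter. Copper sulfate 700 uM final, 20 hr ambient incubation, luminescent detection after 10 min with reagent.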
# DT40 TDP1 no CPT – qHTS for Inhibitors of human tyrosyl-DNA phosphodiesterase 1 (TDP1): qHTS in cells in absence of CPT; DT40 Tdp1-/- hTDP1 cells, no CPT, ATP luminescence, 48 h; Potency, µM (series often up to 46.2 µM), for the others: at the highest dose activity change, negative = growth inhibition, most hits filed as inhibitors; actives 15% (n = 420,000); AID 686978, 2013; further: potency means the concentration at half of the fitted maximal effect; nearly all actives have a fitted effect of over 55% in size
#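 Chicken DT40 Tdp1-/- cells stably complemented with human TDP1 were seeded at 400 cells/well with DMSO in place of 20 nM camptothecin. After compound pinning, cells grew at least 48 hr at 37 °C; viability read by CellTiter-Glo luminescence.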
# DT40 TDP1 CPT – growth inhibition of DT40 Tdp1-/-;hTDP1 cells with camptothecin (screen for TDP1 inhibitors); actives 12% (n = 420,000); Potency, µM (titrated, usually from 46.2 µM), for inactives: at the top dose activity change, negative = growth inhibition, actives largely listed as inhibitors; chicken DT40 Tdp1-/-;hTDP1 cells + 20 nM CPT, ATP luminescence, 48 h; AID 686979; further: potency means the concentration at half of the fitted maximal effect; nearly all actives have a fitted effect of over 55% in size
#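 Chicken DT40 Tdp1-/- cells complemented with human TDP1, 400 cells/well, exposed to compounds plus 20 nM camptothecin for at least 48 h at 37 C; viability read as ATP content by CellTiter-Glo luminescence.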
# ELG1 DNA repair – inhibitors of ELG1-dependent DNA repair in HEK293T cells; AID 504467; Potency, µM (titrated, usually from 46.1 µM), inactives show top-dose activity change, negative = inhibition, actives largely listed as inhibitors; HEK293T ELG1-luciferase reporter, luminescence, 16 h; DNA damage induced by 5-fluorouridine; actives 2.3% (n = 330,000); further: potency means the concentration at half of the fitted maximal effect; nearly all actives have a fitted effect of over 55% in size
#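 Overnight (16 hr) co-exposure of 2,000 cells/well to 5-fluorouridine and compound at 37 °C preceded detection. Luciferase was quantified via ONE-Glo luminescence; loss of signal denotes inhibition.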
# IL1B secr inh – inhibitors of inflammasome signaling (IL-1 beta secretion); actives 4.7% (n = 360,000); THP-1 LPS/ATP IL-1B secretion, AlphaLISA, 16 h; hits give low values; activity change, % at 57.5 µM; AID 743279; in the data active means activity change below about -50%; inconclusive means mostly about -30% to -49%
#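 Secreted IL-1B measured by AlphaLISA bead assay after 16 h compound exposure of THP-1 cells; compounds (final up to 57.5 uM) added 1 h before LPS (250 ng/mL) and ATP (1.25 mM) stimulation; lower signal means less secretion.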
# Numbers without * were called inactive; ? = inconclusive; nt = not tested or not shown; ! = a repeat was not active; [ ] = dose if it differs, or a comment. Unless noted, the call rests on the fitted dose curve; in most records, active means well fitted curve in the direction sought with a large enough effect; inconclusive means small, poorly fitted or top-dose-only effect, or another doubt; inactive means no such curve, though single readings can be large; an effect the other way counts as inactive or inconclusive. On the % scale 0 is the no-effect control and ±100 the full control effect.
SMILES,Gal4-VP16 FLuc,RORgamma inh,DT40 TDP1 no CPT,DT40 TDP1 CPT,ELG1 DNA repair,IL1B secr inh
Cc1onc(-c2c(Cl)cccc2Cl)c1C(=O)N1CCOCC1,6.0%,-20.4%,-30.5%,5.2%,2.5%,12.5
CC(=O)Nc1nc(-c2ccc3c(c2)OCO3)cs1,8.4%,36.9%,-14.2%,?,?,-52.6*
CCCCOc1ccc(S(=O)(=O)Nc2cccnc2)cc1,11.2µM*,-31.2%,10.3µM*,9.2µM*,-1.0%,-17.0
COc1ccc(CCNC(=O)C(=O)NCC2OCCN2S(=O)(=O)c2ccc(OC)c(OC)c2)cc1 (stereo not given),2.5%,-2.4%,?,-9.9%,?,-9.8
CCOC(=O)N1CCN(C(=O)/C=C/c2c(C)nn(-c3ccc(F)cc3)c2Cl)CC1,-7.2%,12.3%,13µM*,?,?,0.0
O=C(NCCc1ccccc1)c1cnc2sc(N3CCOCC3)nn2c1=O,nt,nt,-9.0%,-13.4%,nt,nt
COc1ccc(Cl)cc1NC(=O)CN(C)C(=O)CN1C(=O)NC(C)(C)C1=O,nt,nt,-13.0%,2.6%,0.0%,8.0
CC(C)=CCC/C(C)=C/CO/N=C1/C[C@@H](O)[C@@H](O)[C@@H]2[C@@H]3C(=O)N(C[C@@H]4CCCO4)C(=O)[C@H]3CC[C@@H]12,3.4%[10 µM],-4.7%[10 µM],nt,nt,nt,nt
O=C(CCCn1c(=O)c2cccn2c2ccccc21)NCc1ccccc1Br,nt,nt,16.4µM*,?,nt,nt
CCOCCSc1c(C)cnc2c1c(=O)n(C)c(=O)n2C,nt,nt,-16.0%,-7.0%,nt,nt
O=C(C[C@@H]1C=C[C@@H](NC(=O)C2CC2)[C@@H](CO)O1)NCc1ccccc1Cl,nt,nt,-4.6%,-5.1%,nt,-5.1
CCCCOCCCNC(=O)C[C@@H]1C[C@@]2(C(=O)OCC)CCCC=C2N(Cc2ccc(Cl)cc2Cl)C1=O,nt,nt,18.4µM*,?,nt,-78.7*
CC(C)(C)S(=O)N1Cc2cc(C(=O)N3CCc4ccccc4C3)nc(-c3cccc(-c4cccnc4)c3)c2[C@@H]1CCO (stereo not given in full),nt,nt,20.6µM*,?,nt,-19.8
CC1CCCCC1NC(=O)C1CCN(S(=O)(=O)c2cccc3nonc23)CC1 (stereo not given),1.1%,20.3%,?,10.4%,0.4%,9.7
COc1cccc(CN(C)C(=O)c2cc(-c3ccc(OC)c(OC)c3)nc3ccccc23)c1,5.4%,-8.4%,?,14.6µM*,15.6%,-22.0
Cn1cc(CCCC(=O)NCc2ccc(F)cc2)c2ccccc21,-0.5%,-1.5%,20.6µM*!,?,1.4%,-9.0
N#CC1=C(SCC(=O)NCc2ccccc2)NC(=O)CC1c1ccco1 (stereo not given),-3.2%,-6.3%,23.1µM*,?,5.7%,-19.4
Cc1cc(CN2CCN(c3cccc(C)c3C)CC2)cs1,nt,nt,14.6µM*,23.1µM*,nt,nt
CSc1ncnc2[nH]ccc12,nt,nt,-24.5%,-6.5%,nt,-6.6
Cc1ccc(OCCSc2ncccn2)c(C)c1,?,10µM*,-0.2%,-14.2%,?,-9.7
CC1(C(=O)NS(=O)(=O)c2ccccc2C(F)(F)F)CCN1C(=O)CCc1ccccc1 (stereo not given),nt,nt,7.5%,9.1%,nt,-54.0*
[2H]C(CCOS(N)(=O)=O)c1ccc(C(C)(C)C)cc1 (stereo not given),?,-33.2%,20.6µM*,20.6µM*,?,17.9
COc1ccccc1CNC(=O)CCCCn1c(=O)c2ccccc2n(Cc2c(C)cc(C)cc2C)c1=O,nt,nt,-1.3%,-15.9%,nt,nt
CCc1cc(CNC(=O)c2ccc3nc(Cc4ccc(OC)c(OC)c4)oc3c2)on1,?,?,?,23.1µM*,?,5.1
O=C(Nc1nc(-c2ccc(Oc3ccccc3)cc2)cs1)C1=COCCO1,-16.9%,43.6%,11.6µM*,?,?,7.9
COc1ccc2nc(C)cc(SCC(=O)Nc3c(C)cccc3C)c2c1,-7.1%,-12.9%,?,?,-10.8%,-5.8

# Source: PubChem BioAssay (National Center for Advancing Translational Sciences (NCATS))
